Here are results for 14 molecules from PubChem BioAssay AID651642 (Sanford-Burnham Center for Chemical Genomics, 2012).

Activity calls are given as the source filed them.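 Rule for the calls: active = average half-effect concentration of 10 µM or less in every one of the four cell panels; inactive = the rest.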

The experiment concerns H9c2. The experiment is described as follows: cardiomyocyte survival under oxidative or metabolic stress – cell-based, panel, H9c2 and HL-1, H2O2, 2-deoxyglucose, ATP luminescence, SAR follow-up (AID 651642). As to conditions: H9c2/HL-1 cardiomyocyte H2O2 oxidative damage, mean of runs, with H2O2.
`CCOC(=O)c1cccc(NC(=O)c2cc(-c3cc(OC)c(OC)c(OC)c3)nc3ccc(F)cc23)c1`: the call was inactive.
The result for `COc1cc(-c2cc(C(=O)Nc3cccc(C(C)=O)c3)c3cc(F)ccc3n2)cc(OC)c1OC` reads “active”; that for `COc1ccccc1CN1C(=O)c2ccccc2N2C(=O)c3c(ccc(OC)c3OC)C12` (centres undefined), “inactive”.
The result for `COc1ccc2c(c1OC)C(=O)N1c3ccccc3C(=O)N(Cc3cccc(Br)c3)C21` (centres undefined) reads “inactive”; that for `COc1cc(-c2cc(C(=O)Nc3cccc(C(C)=O)c3)c3ccc(Cl)cc3n2)cc(OC)c1OC`, “inactive”; that for `COc1ccc2c(c1OC)C(=O)N1c3ccccc3C(=O)N(Cc3ccccc3F)C21` (centres undefined), “inactive”.
As to `COc1cc(-c2cc(C(=O)NCC(=O)Nc3cccc(C(C)=O)c3)c3cc(C)ccc3n2)cc(OC)c1OC`, the result was inactive.
The result for `CCOC(=O)c1cccc(NC(=O)c2cc(-c3cc(OC)c(OC)c(OC)c3)nc3ccc(Cl)cc23)c1` reads “inactive”.
Take `COc1ccc2c(c1OC)C(=O)N1c3ccccc3C(=O)N(Cc3c(Cl)cccc3Cl)C21` (centres undefined): the call was inactive.
For the molecule `COc1ccc2c(c1OC)C(=O)N1c3ccccc3C(=O)N(Cc3ccccc3C)C21` (centres undefined), the molecule was called inactive.
As for `COc1ccc2c(c1OC)C(=O)N1c3ccccc3C(=O)N(Cc3cccc(Cl)c3Cl)C21` (centres undefined), the entry is “inactive”; as for `CCNC(=O)c1cccc(NC(=O)c2cc(-c3cc(OC)c(OC)c(OC)c3)nc3ccccc23)c1`, “active”.
The result for `COc1cc(-c2cc(C(=O)Nc3cccc(C(=O)N(C)C)c3)c3ccccc3n2)cc(OC)c1OC` reads “inactive”; that for `COc1ccc2c(c1OC)C(=O)N1c3ccccc3C(=O)N(Cc3ccc(C)cc3C)C21` (centres undefined), “inactive”.
